Results taken from PubChem BioAssay (NCI).
This is part of a sample that, as a whole, favours compounds with a hit. Of some 83,000 tested, about 20% had one in any assay.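 The endpoint reported here, percent growth, reads 100 for growth as untreated, 0 for no net growth and -100 for all cells dead.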 Values without a mark were called inactive. Activity calls are given as the source filed them. Rule for the calls: active = growth percent below 10; inactive = the rest.

Assays:
Test in all cases: NCI-60 one-dose screen, 48 h (100 = growth as untreated, 0 = no growth, -100 = all killed)
Conditions in all cases: 10 µM unless noted
NCI-H23 lung = system: NCI-H23 lung
NCI-H226 lung = system: NCI-H226 lung
NCI-H322M lung = system: NCI-H322M lung
HOP-62 NSCLC = system: HOP-62 NSCLC
NCI-H460 lung = system: NCI-H460 lung
HOP-92 NSCLC = system: HOP-92 NSCLC
A549/ATCC NSCLC = system: A549/ATCC NSCLC
786-0 renal = system: 786-0 renal
DU-145 prostate = system: DU-145 prostate
MALME-3M melanoma = system: MALME-3M melanoma
MDA-MB-231 breast = system: MDA-MB-231 breast
SF-268 CNS = system: SF-268 CNS
SF-295 CNS = system: SF-295 CNS
SF-539 CNS = system: SF-539 CNS
UACC-257 melanoma = system: UACC-257 melanoma
M14 melanoma = system: M14 melanoma
COLO 205 colon = system: COLO 205 colon
K-562 leukemia = system: K-562 leukemia
RXF 393 renal = system: RXF 393 renal
NCI-H522 lung = system: NCI-H522 lung

Row | Structure (SMILES) | growth (NCI-H23 lung) | growth (NCI-H226 lung) | growth (NCI-H322M lung) | growth (HOP-62 NSCLC) | growth (NCI-H460 lung) | growth (HOP-92 NSCLC) | growth (A549/ATCC NSCLC) | growth (786-0 renal) | growth (DU-145 prostate) | growth (MALME-3M melanoma) | growth (MDA-MB-231 breast) | growth (SF-268 CNS) | growth (SF-295 CNS) | growth (SF-539 CNS) | growth (UACC-257 melanoma) | growth (M14 melanoma) | growth (COLO 205 colon) | growth (K-562 leukemia) | growth (RXF 393 renal) | growth (NCI-H522 lung)
1 | Cc1ccc2[nH]c(=O)cc(-n3nncc3COc3ccc(C=O)cc3)c2c1 | 103% | 90.3% | 103% | 101% | 106% | 95.6% | 103% | 102% | 105% | 100% | 101% | 102% | 104% | 99.4% | 116% | 103% |  |  |  | 
2 | FC(F)(F)Oc1cccc(-c2cc(NCCCCCCNc3cc(-c4cccc(OC(F)(F)F)c4)nc4ccc(N5CCCC5)cc34)c3cc(N4CCCC4)ccc3n2)c1 | -19.9% (active) | 68.5% | -79.3% (active) | -14% (active) | -52.1% (active) | -23.9% (active) | -75% (active) | -83.4% (active) | -5.9% (active) | -96.2% (active) | -91.5% (active) | -65.5% (active) | 34.1% | 8.48% (active) | -9.02% (active) | -84% (active) | -51.9% (active) | -48.7% (active) |  | 
3 | C=C(C)[C@H]1CC/C(C)=C/CC[C@]2(C)O[C@H]2CC/C(COC(=O)[C@@H](OC(C)=O)[C@H](NC(=O)c2ccccc2)c2ccccc2)=C\[C@@H]1O | 98.5% | 95% | 104% | 97.6% | 89% | 59.4% | 87.3% | 85.1% | 102% | 100% | 88.5% | 90.2% | 88.8% | 87.2% | 83.1% | 90.6% | 113% | 129% |  | 
4 | CC(=O)OC1CCC2(C)C(CCC3C4CC=C(C(C)=O)C4(C)OC(=O)CC32)C1 (stereo not given) | 34.7% | 45% | 95.7% | 61% | 78.1% | -21.2% (active) |  | 64% | 38.2% | -25.6% (active) | 35.3% | 53% | 73.1% | 61.7% | -74.9% (active) | -31.6% (active) | 2.72% (active) | -12.4% (active) | -60.5% (active) | 
5 | Cn1c(COC(=O)NCCn2ccnc2)nc2c(N3CCOCC3)nc(-c3ccccc3)nc21 | -74.8% (active) | -53.8% (active) | 33.4% | -40.4% (active) | -72.1% (active) | -75.2% (active) |  | -89.7% (active) | -89.9% (active) | -93.9% (active) | -90.6% (active) | -61.6% (active) | 18% | -99.6% (active) | -56.7% (active) | -72.5% (active) | -57.3% (active) | 4.31% (active) |  | 
6 | CC(=O)c1c[nH]c2ccc(-c3ccnc(Nc4ccc(NC(=O)c5cccc(F)c5)c(CN5CCOCC5)c4)n3)cc12 | -13.2% (active) | -0.697% (active) | -1.47% (active) | 1.97% (active) | -6.06% (active) | -22.8% (active) | 8.56% (active) | 5.7% (active) | 2.59% (active) | -21.7% (active) | -37.5% (active) | -16.8% (active) | -17.2% (active) | -56% (active) | 4.48% (active) | -19.4% (active) | -17.8% (active) | 4.68% (active) |  | 
7 | Cc1nn(-c2ccccc2)c(N2CCOCC2)c1/C=N/N=c1\sc2ccccc2n1C | 79% | 73.8% | 92.6% | 99.4% |  | 53% | 87.7% | 96.7% | 100% | 99.4% | 52.3% | 85% | 89.3% | 84.7% | 87.8% | 87.5% | 82.7% | 41.7% | 88.6% | 81.5%
8 | CN(C)C(C(N)=O)c1ccc(Cl)cc1 (stereo not given) | 104% | 103% | 103% | 99.6% | 109% | 71.4% | 96.6% | 96.1% | 107% | 103% | 98.3% | 102% | 100% | 99.5% | 95.5% | 96.7% | 110% | 98.8% | 118% | 
9 | COc1cc2nc(-c3ccc(C(F)(F)F)cc3)cc(OCCCN3CCCCC3)c2cc1OC | 57.9% | -11.8% (active) | 62.3% | 57.6% | 17.7% | 27.9% | 44.4% | 48.4% | 45.3% | 39.9% | 27.7% | 50.6% | -46.8% (active) | 46.1% | 10.1% | -19.2% (active) | 11.6% | 12.8% | 26.9% | 
10 | CS(=O)(=O)OCCN(CCOS(C)(=O)=O)c1ccc(/C=N/Nc2ccc([N+](=O)[O-])cc2[N+](=O)[O-])cc1 | 73.6% | 81.4% | 94.5% | 92.8% | 37.5% | 71.8% |  | 101% | 99.7% | 86.8% | 71.6% | 94.1% | 79.2% | 80.5% | 96.9% | 99.3% | 90% | 102% | 102% | 
11 | Clc1ccc(N2N=C(c3cccc(Nc4ccncc4)c3)CC2c2ccc3c(c2)OCO3)cc1 (stereo not given) | 83.6% | 82.5% | 68.6% | 42.4% | -65.4% (active) | 47.9% |  | 56.9% | 41.9% | 25.5% | 37.8% | 63.1% | 39% | 81.9% | 86% |  | -52.8% (active) | 5.23% (active) |  | 
12 | Cc1cc(C)n(Nc2nc3ccccc3[nH]c2=O)c(=O)c1C#N | 89.8% | 89% | 100% | 93% | 100% | 76.2% | 96.9% | 96.5% | 101% | 91.7% | 80.6% | 92.9% | 95.6% | 87.2% | 97.6% | 98.8% | 113% | 94.3% | 97.9% | 
13 | CC(C)[N+](C)(CCOC(COc1ccccc1)COc1ccccc1)C(C)C | 84.1% | 91.2% | 101% | 98.6% | 106% | 72.2% | 92.5% | 102% | 106% | 105% | 98% | 94.5% | 98.9% | 100% | 78.7% | 100% | 67.9% | 53% |  | 
14 | CC(=O)OCC(=O)[C@@]1(O)CC[C@H]2[C@@H]3CC(=C(Br)Br)C4=CC(=O)CC[C@]4(C)[C@H]3C(=O)C[C@@]21C | 88.6% | 92.1% | 88.5% | 71.9% | 103% | 87.3% | 65.1% | 85.1% | 107% | 98.3% | 86% | 89.8% | 76.7% | 98.4% | 67.6% | 82.3% |  | 102% |  | 
15 | O=C(c1ccccc1)N1N=C(c2ccc(-n3ccc(C(F)(F)F)n3)cc2)CC1c1ccc[nH]1 (stereo not given) | 96.4% | 95.1% | 80.6% | 105% | 100% | 113% | 82% | 87.3% | 104% | 93.6% | 97.6% | 98.6% | 97.1% | 92.6% | 90.1% | 79% | 101% | 65.1% | 97.1% | 
16 | CN(C)C(=O)c1cc2cnc(Nc3ccc(-c4csc5c(=O)cc(N6CCOCC6)oc45)cc3)nc2n1C1CCCC1 | -10.2% (active) | 2.17% (active) | -29% (active) | -30.4% (active) | -26.4% (active) | -3.68% (active) | -36.8% (active) | -1.22% (active) | -97.1% (active) | -67.9% (active) | -7.21% (active) | -2.94% (active) | -36.9% (active) | -70.2% (active) | -81.5% (active) | -73.4% (active) |  | 2.96% (active) | -85.8% (active) | 
17 | O=C(Nc1cccc(Cl)c1)Oc1c(Br)c(Br)c(Br)c(Br)c1Br | 91% | 81.3% | 107% | 56.1% | 99.7% | 66.5% | 73.7% | 93.8% | 105% | 90.7% | 103% | 91.4% | 79.2% | 98.1% | 69.4% | 90.9% | 100% | 78.5% |  | 
